From the supplement of paper PMC3334620
The full ranking holds about 33,000 sequences; the median of “E-score (-0.5 to 0.5)” is about -0.04, and the highest 2% start at about 0.36. Only a selection was taken, and the highest values are over-represented in it overall.

Target: T1, Hmlalpha2 (UniProt P0CY09)
T1 sequence: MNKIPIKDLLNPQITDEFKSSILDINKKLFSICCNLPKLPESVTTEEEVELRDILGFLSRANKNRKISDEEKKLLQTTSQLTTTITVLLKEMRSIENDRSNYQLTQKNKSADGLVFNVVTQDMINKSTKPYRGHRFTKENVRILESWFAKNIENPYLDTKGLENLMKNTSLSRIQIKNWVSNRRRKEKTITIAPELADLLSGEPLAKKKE
Assay: PBM E-score (8-mer binding enrichment) (E-score (-0.5 to 0.5)); higher = stronger / more preferred TF binding
Details: protein concentration: 200 nM; construct: GST-full length
Experimental: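 Universal 'all 10-mer' protein binding microarrays (Agilent AMADID 015681) probed with GST-tagged S. cerevisiae TFs (full-length or DBD) made by in vitro transcription/translation (PURExpress), about 100-200 nM. Bound TF was detected with fluorescent anti-GST. Each ungapped 8-mer (which stands for itself and its reverse complement) is scored by the PBM enrichment score (E-score), a modified Wilcoxon-Mann-Whitney statistic from -0.5 to +0.5, computed with the Universal PBM Analysis Suite. Scale: above 0.35 generally sequence-specific binding.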

Sequence | PBM E-score
AAGTGTAG | 0.0742
CACACCAG | -0.011
CTAACATA | 0.273
ATGTTTAA | 0.387
TCCATGAA | 0.043
TACATCTA | 0.263
AACTGTTG | -0.104
ATCAAAAA | 0.0225
CTCGTGGA | -0.107
GACGCTCA | -0.111
CGCGTTAA | 0.427
TCTACAGA | 0.133
GGGTGTAA | 0.342
AGTGTTAT | 0.269
CTTACAAA | 0.232
GTGTCTCA | -0.0554
ACGTTAAC | 0.281
AGTGCAGG | -0.159
TCATCCCA | -0.231
ACACGCGA | 0.378
AACACACT | 0.313
GTTTTAAA | 0.22

Sequence | PBM E-score
CATACACG | 0.398
TCTTTGCA | 0.0746
CGTTAGGA | 0.0405
AAGAGGGA | -0.246
AGGGTGTA | 0.186
AACATGTT | 0.46
ATCATGTA | 0.472
ATACTCCG | -0.0161
AATACACG | 0.473
ACATACCA | 0.227
AACAGGTT | 0.11
GGCCATGA | -0.217
CCCTTGCC | -0.285
CCGCGTAG | 0.294
GGGAGAGA | -0.33
ATATTCTG | 0.00643
CGACCGAA | -0.0499
CACTACTA | 0.00081
TAATAACA | 0.387
CATGTACG | 0.372
ACAACACT | 0.248
ATACGGCA | 0.103

Sequence | PBM E-score
AGTTTTAA | 0.169
TAACATAA | 0.422
CGTTTGAC | 0.0383
TATTTAAA | 0.207
ACAACTAC | 0.225
TGTAATAA | 0.45
CCATGTAC | 0.398
ATACGGTG | -0.0688
ACATGACG | 0.379
AACTGCAC | 0.0702
GTTCTGCA | 0.104
CATTAACA | 0.409
AAATGCAG | -0.012
CATACACA | 0.336
CGGACGGA | -0.198
GTACGTAA | 0.34
CTCTGTAC | -0.00455
CCCGATTC | -0.0455
CTTGGTCC | -0.159
AGTTTACA | 0.405
GGCGTGTA | 0.464
CTGCCAGA | -0.232

Sequence | PBM E-score
CGCTGATC | -0.177
ACGAGGGA | -0.0452
ATATAACA | 0.384
CAAAATTC | 0.15
ATATTACC | 0.187
TATCCTCA | -0.113
CGTAACGC | 0.193
CTGTCCAA | -0.0758
AAGACACA | 0.183
CTGTGTGA | 0.247
ATACACGA | 0.432
ACATGGCG | 0.324
CTACATCA | 0.222
CGCATGGA | -0.0665
CGTCCCCA | -0.224
CTGCAAAG | -0.0914
GCATTACC | 8e-05
GAATGTAA | 0.372
AAACATAC | 0.267
AAGTGCTG | 0.107
